Data: PubChem BioAssay (NCATS)
Results filed as inconclusive are left out. The source made the active and inactive calls. The call rests on the fitted dose curve; in most records, active means well fitted curve in the direction sought with a large enough effect; inconclusive means small, poorly fitted or top-dose-only effect, or another doubt; inactive means no such curve, though single readings can be large; an effect the other way counts as inactive or inconclusive.

Legend:
[1] = target: Metallo-beta-lactamase type 2 (Klebsiella pneumoniae) (UniProt C7C422); assay: qHTS to identify inhibitors of the New Delhi Metallo-beta-lactamase (NDM): assay validation screen against the NCATS LOPAC Collection (AID 1794843); conditions: NDM-1 enzyme, nitrocefin hydrolysis, absorbance 485 nm; series mostly up to 38.4 µM;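 further: nitrocefin turnover by NDM-1 measured as 485 nm absorbance at plateau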
Sequence of Metallo-beta-lactamase type 2 (Klebsiella pneumoniae) (C7C422 whole entry, looked up): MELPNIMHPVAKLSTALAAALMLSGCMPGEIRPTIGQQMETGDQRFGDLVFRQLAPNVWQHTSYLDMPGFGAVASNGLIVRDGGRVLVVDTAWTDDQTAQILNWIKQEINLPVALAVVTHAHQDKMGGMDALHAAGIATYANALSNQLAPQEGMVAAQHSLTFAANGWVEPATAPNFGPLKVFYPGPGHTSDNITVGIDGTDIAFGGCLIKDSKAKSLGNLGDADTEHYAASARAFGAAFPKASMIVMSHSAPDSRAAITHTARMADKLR
How it was run: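 Enzyme 2 nM final, 50 mM HEPES pH 7.0, 1 uM ZnSO4, 0.01% Tween20; cpds in DMSO, preincub w/ enzyme; + nitrocefin (50 uM stock); A485 at plateau; no-enzyme column as blank.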

[2] = target: Glutathione peroxidase 1 (Homo sapiens) (UniProt P07203); assay: Primary qHTS Assay for Inhibitors of Recombinant Selenoprotein Glutathione Peroxidase 1 (GPX1) (AID 1845191); conditions: recombinant GPX1, GR-coupled NADPH fluorescence, 15 min; series mostly up to 48.8 µM; further: nearly all actives have a fitted effect of over 65% in size
Sequence of Glutathione peroxidase 1 (Homo sapiens) (P07203 whole entry, looked up): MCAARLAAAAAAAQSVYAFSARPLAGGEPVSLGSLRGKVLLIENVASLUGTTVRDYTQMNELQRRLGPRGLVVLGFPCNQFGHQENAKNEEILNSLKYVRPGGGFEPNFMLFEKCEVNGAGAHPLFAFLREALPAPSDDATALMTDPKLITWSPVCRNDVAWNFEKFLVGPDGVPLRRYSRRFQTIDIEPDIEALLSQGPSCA
How it was run: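 Recombinant GPX1 (10 nM final) was preincubated with compound for 30 min at room temperature, then reacted with 1 mM GSH, 0.5 mM CHP, 0.5 mM NADPH and 100 nM glutathione reductase; NADPH fluorescence (340/450 nm) was read at 0 and 15 min.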

[3] = target: Phospholipid hydroperoxide glutathione peroxidase GPX4 (Homo sapiens) (UniProt P36969); assay: Primary qHTS Assay for Inhibitors of Recombinant Selenoprotein Glutathione Peroxidase 4 (GPX4) (AID 1845192); conditions: recombinant GPX4, GR-coupled NADPH fluorescence, 15 min; series mostly up to 50 µM; further: nearly all actives have a fitted effect of over 65% in size
Sequence of Phospholipid hydroperoxide glutathione peroxidase GPX4 (Homo sapiens) (P36969 whole entry, looked up): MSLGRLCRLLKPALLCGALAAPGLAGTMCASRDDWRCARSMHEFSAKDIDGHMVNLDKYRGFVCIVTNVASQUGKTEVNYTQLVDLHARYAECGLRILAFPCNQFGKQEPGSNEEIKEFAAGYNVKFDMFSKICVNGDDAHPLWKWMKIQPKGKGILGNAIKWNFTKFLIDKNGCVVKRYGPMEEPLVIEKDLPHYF
How it was run: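 GR-coupled readout: 100 nM GR, 1 mM GSH, 0.5 mM NADPH; NADPH fluorescence (ex 340/em 450 nm) read at t=0 and after 15 min RT. GPX4 200 nM, preincubated 30 min with compound; substrate 0.5 mM CHP.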

Measured: Potency

CCCCC[C@H](CC(=O)NO)C(=O)N[C@H](C(=O)N1CCC[C@H]1CO)C(C)C
inactive: all assays above

O=C(O)C1=CCCNC1
inactive: all assays above

C#CC(N)CCC(=O)O (stereo unspecified)
inactive: all assays above

O=C(O)c1ccccc1Nc1cccc(OCc2ccc3ccccc3n2)c1
inactive: all assays above

CN1CCCC1CCOC(C)(c1ccccc1)c1ccc(Cl)cc1 (stereo unspecified)
inactive: all assays above

Oc1ccc(Cn2cc[nH]c2=S)cc1
inactive: all assays above

N=C(N)c1ccc(N)cc1
inactive: all assays above

N[C@H](C(=O)O)[C@H](O)C(=O)O
inactive: all assays above

CCCCCCCC/C=C\CCCCCCCC(=O)NCCc1ccc(O)c(O)c1
inactive: all assays above

Nc1nc2ccc(Cl)cc2c2nc(-c3ccco3)nn12
inactive: all assays above

CCCCCCCCCCCCCCC[C@H](O)[C@H](N)CO
inactive: all assays above

CC(N)=NCCCC[C@@H](N)C(=O)O
inactive: all assays above

NOCC(=O)O
inactive: all assays above

NC(N)=N[C@@H](CCC(=O)O)C(=O)O
inactive: all assays above

NC1(C(=O)O)CCCCC1
inactive: all assays above

Cn1c(=O)c2[nH]c(C3CCCC3)nc2n(C)c1=O
inactive: all assays above

CCC1(O)CC2CN(CCc3c([nH]c4ccccc34)[C@@](C(=O)OC)(c3cc4c(cc3OC)N(C=O)C3[C@]45CCN4CC=C[C@@](CC)([C@@H](OC(C)=O)[C@]3(O)C(=O)OC)[C@H]45)C2)C1 (stereo partly specified)
inactive: all assays above
